According to PubChem BioAssay (Tox21):
Several values for one entry are separate records, joined by “and”; a condition that tells them apart may be missing. Equal values may be shown once. Records with an inconclusive call do not appear. Activity calls are given as the source filed them. Calls come from the whole dose curve; as a rule, active = well fitted curve in the direction sought with a large enough effect in the repeat runs; inconclusive = weak or mixed curves; inactive = no such curve, though single readings can be large; an effect the other way counts as inactive or inconclusive.

Key:
[1] = qHTS RealTime-Glo MT Cell Viability Assay in HepG2 cells - 40 hour (AID 1224870); note: nearly all actives have a fitted effect of over 50% in size
Method in brief: (§1)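 HepG2 cells mixed with RealTime-Glo MT reagents (NanoLuc plus cell-permeant prosubstrate) were seeded at 600 cells/well, incubated 5 h at 37 C/5% CO2, then pinned with compounds in DMSO; nonlytic luminescence tracked viability during 40 h treatment.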

[2] = A CellTox Green Cytotoxicity Assay to monitor cytotoxicity in HEK293 cells - 40 hour (AID 1224871); note: nearly all actives have a fitted effect of over 45% in size
Method in brief: (§2)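 Homogeneous no-lysis format: HEK293 cell suspension mixed with CellTox Green reagent, seeded, incubated 5 h at 37 C/5% CO2, then dosed by pintool with compound in DMSO.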

[3] = qHTS RealTime-Glo MT Cell Viability Assay in HEK293 cells - 16 hour (AID 1224872); note: top concentration of the series differs between compounds; nearly all actives have a fitted effect of over 50% in size
Method in brief: (§3)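 Viability tracked continuously by luminescence as live cells reduce a prosubstrate for NanoLuc; HEK293 cells preincubated 5 h, compound-treated at 37 C, and read at 0, 8, 16, 24, 32 and 40 h.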

[4] = qHTS RealTime-Glo MT Cell Viability Assay in HepG2 cells - 8 hour (AID 1224873); note: nearly all actives have a fitted effect of over 55% in size
Method in brief: as §1

[5] = qHTS RealTime-Glo MT Cell Viability Assay in HEK293 cells - 40 hour (AID 1224874); conditions: RealTime-Glo luminescence; max response: stronger effect = lower value; note: nearly all actives have a fitted effect of over 50% in size
Method in brief: (§4)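 Measured as luminescence from the same continuously cultured HEK293 wells at successive time points (0, 8, 16, 24, 32, 40 h) after compound addition. Reagent present from seeding; dosing at 5 h; incubation 37 C.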

[6] = A CellTox Green Cytotoxicity Assay to monitor cytotoxicity in HEK293 cells - 24 hour (AID 1224875); note: series mostly up to about 77 µM; nearly all actives have a fitted effect of over 45% in size
Method in brief: as §2

[7] = A CellTox Green Cytotoxicity Assay to monitor cytotoxicity in HepG2 cells - 16 hour (AID 1224876); note: nearly all actives have a fitted effect of over 45% in size
Method in brief: (§5)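 Fluorescent DNA-binding dye, 600 HepG2 cells/well, 5 h preincubation then compound in DMSO; same plates read at 0–40 h, 37 C.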

[8] = qHTS RealTime-Glo MT Cell Viability Assay in HepG2 cells - 32 hour (AID 1224877); note: nearly all actives have a fitted effect of over 55% in size
Method in brief: (§6)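 Viability was tracked continuously by NanoLuc luminescence from prosubstrate reduced by living HepG2 cells, at successive time points over 40 h of compound exposure. Cells with reagent were preincubated 5 h at 37 °C before compound addition.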

[9] = A CellTox Green Cytotoxicity Assay to monitor cytotoxicity in HepG2 cells - 24 hour (AID 1224878); note: nearly all actives have a fitted effect of over 45% in size
Method in brief: as §5

[10] = A CellTox Green Cytotoxicity Assay to monitor cytotoxicity in HepG2 cells - 40 hour (AID 1224879); note: nearly all actives have a fitted effect of over 40% in size
Method in brief: as §5

[11] = qHTS RealTime-Glo MT Cell Viability Assay in HEK293 cells - 0 hour (AID 1224880)
Method in brief: as §4

[12] = A CellTox Green Cytotoxicity Assay to monitor cytotoxicity in HEK293 cells - 32 hour (AID 1224881); note: nearly all actives have a fitted effect of over 40% in size
Method in brief: as §2

[13] = A CellTox Green Cytotoxicity Assay to monitor cytotoxicity in HepG2 cells - 0 hour (AID 1224882); note: nearly all actives have a fitted effect of over 35% in size
Method in brief: as §5

[14] = A CellTox Green Cytotoxicity Assay to monitor cytotoxicity in HepG2 cells - 32 hour (AID 1224883); note: nearly all actives have a fitted effect of over 50% in size
Method in brief: as §5

[15] = A CellTox Green Cytotoxicity Assay to monitor cytotoxicity in HEK293 cells - 8 hour (AID 1224884); note: nearly all actives have a fitted effect of over 35% in size
Method in brief: as §2

[16] = qHTS RealTime-Glo MT Cell Viability Assay in HepG2 cells - 16 hour (AID 1224885); note: nearly all actives have a fitted effect of over 50% in size
Method in brief: as §6

[17] = qHTS RealTime-Glo MT Cell Viability Assay in HEK293 cells - 24 hour (AID 1224886)
Method in brief: as §3

[18] = qHTS RealTime-Glo MT Cell Viability Assay in HEK293 cells - 8 hour (AID 1224887)
Method in brief: as §4

[19] = A CellTox Green Cytotoxicity Assay to monitor cytotoxicity in HEK293 cells - 16 hour (AID 1224888); note: nearly all actives have a fitted effect of over 35% in size
Method in brief: as §2

[20] = qHTS RealTime-Glo MT Cell Viability Assay in HepG2 cells - 0 hour (AID 1224889); note: nearly all actives have a fitted effect of over 50% in size
Method in brief: as §6
% is set by controls: 0 for no effect and ±100 for the full control effect.

c1cc(-c2ccncc2)ccn1
inactive: Potency [1] | Potency [2] | Potency [3] | Potency [4] | max response [5] -8.48% and 4.82% | Potency [6] | Potency [7] | Potency [8] | Potency [9] | Potency [10] | Potency [11] | Potency [12] | Potency [13] | Potency [14] | Potency [15] | Potency [16] | Potency [17] | Potency [18] | Potency [19] | Potency [20]

CCOCCOCCO
inactive: Potency [1] | Potency [2] | Potency [3] | Potency [4] | Potency [6] | Potency [7] | Potency [8] | Potency [9] | Potency [10] | Potency [11] | Potency [12] | Potency [13] | Potency [14] | Potency [15] | Potency [16] | Potency [17] | Potency [18] | Potency [19] | Potency [20]

O=C(/C=C/c1ccccc1)OCc1ccccc1
inactive: Potency [1] | Potency [2] | Potency [3] | Potency [4] | Potency [6] | Potency [8] | Potency [10] | Potency [11] | Potency [12] | Potency [13] | Potency [14] | Potency [15] | Potency [16] | Potency [17] | Potency [18] | Potency [19] | Potency [20]

C=C(C)C(=O)OCCOC(=O)C(=C)C
inactive: Potency [1] | Potency [2] | Potency [3] | Potency [4] | max response [5] 7.24% and -0.024% | Potency [6] | Potency [8] | Potency [9] | Potency [10] | Potency [11] | Potency [12] | Potency [13] | Potency [14] | Potency [15] | Potency [16] | Potency [17] | Potency [19] | Potency [20]

O=C(O)c1ccccc1Nc1cccc(C(F)(F)F)c1
inactive: Potency [1] | Potency [2] | Potency [3] | Potency [4] | max response [5] -19.7% and -3.43% | Potency [6] | Potency [7] | Potency [8] | Potency [9] | Potency [10] | Potency [11] | Potency [12] | Potency [13] | Potency [14] | Potency [15] | Potency [16] | Potency [17] | Potency [18] | Potency [19] | Potency [20]
